# Experimental data reported in PubChem BioAssay AID623868 (Vanderbilt High Throughput Screening Facility, 2012).
# Out of some 2,100 compounds screened, about 760 (36%) were called active. A selection follows. A number with no mark means an inactive call.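 Rule for the calls: active = thallium-flux fluorescence traces judged by eye to show enhanced or reduced glutamate response, manual score 1 or -1, so both directions (some results past the limit were not filed as active); inactive = the rest, including fluorescent or raised-baseline compounds.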
# Assay: non-GIRK thallium flux modulation in mGlu8 cells, confirmation, counter-screen for GIRK activator project, cell-based, HEK-293 rmGlu8, no GIRK (AID 623868);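 note: extra codes mark interference with 3 for fluorescent and 4 for baseline rise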
# Conditions: thallium flux fluorescence, at 10 µM, actives lie on both sides, codes: 1 enhancer, -1 blocker, 0 none, thallium stimulus containing EC20 glutamate
row,Compound,manual score
1,Cc1nccn1CCc1nc(N)nc(N)n1,0
2,Cc1ccc(/C=N/n2c(-c3cccs3)n[nH]c2=S)cc1,1 (active)
3,O=C(CSc1nc(-c2ccccc2)cc(C(F)(F)F)n1)NCCN1CCOCC1,0
4,CN(C)CCCOc1nc2c(c(=O)n(C)c(=O)n2C)n1C,1.5
5,COc1ccc(/C=N/n2c(-c3cccs3)n[nH]c2=S)cc1,1 (active)
6,CCCc1cc(-c2n[nH]c(=S)n2CC(C)C)cs1,1 (active)
7,CCOC(=O)c1c(C)[nH]c(C(=O)COC(=O)CNC(=O)c2ccc(Cl)cc2)c1C,0
8,COC(=O)c1ccccc1NC(=S)NC(=O)COc1ccccc1,1 (active)
9,Cc1ccc(/C=N\NC(=O)c2cc([N+](=O)[O-])cc([N+](=O)[O-])c2)o1,1 (active)
10,N#CCN1C(=S)N=C(Nc2cccc(Cl)c2)C12CCCCC2,0
11,O=C1CC(N2CCN(c3nc4ccccc4s3)CC2)C(=O)N1c1ccc(F)cc1 (stereo not drawn),0
12,COCCCN1C(=O)C(=O)/C(=C(/O)c2ccc(C)cc2)C1c1ccccc1 (stereo not drawn),-1 (active)
13,COc1cccc2c1OC[C@@H](CO)[C@H]2N(C)C(=O)Nc1ccccc1,0
14,O=C1CC(c2ccncc2)c2cc3c(cc2N1)OCCO3 (stereo not drawn),0
15,CN(Cc1ccccc1)C(=S)NC(=O)C1CCCCC1,1 (active)
16,CC(C)Cc1nnc(NC(=O)CSc2nc(=O)cc(N)n2-c2ccccc2)s1,0
17,Cn1cccc1CNC1CCCC1,0
18,CCOc1ccccc1N1CCN(C(=S)NC(=O)C23CC4CC(CC(C4)C2)C3)CC1,0.5
19,CCc1ccc2c(c1)c(N=NC1=NC(=O)CS1)c(O)n2C,1 (active)
20,COc1ccccc1NC(=S)NCCc1ccc(Cl)cc1,0
21,Cn1c(NCc2cccc(Br)c2)nc2ccccc21,0
22,OC(c1ccccc1)C1CN(Cc2ccccc2)CCC1(O)c1ccccc1 (stereo not drawn),0
23,Cc1ccc(C)c(NC(=S)NNC(=O)c2csc3c2CCC(C)C3)c1 (stereo not drawn),1 (active)
24,CCOC(=O)CSc1nc2c(sc3ccccc32)c(=O)n1CCCN1CCOCC1,0
25,CC1CCCN(Cc2cccc(Oc3ccccc3)c2)C1 (stereo not drawn),0
26,Cc1nn(CC(=O)Nc2ccc(Cl)c(S(=O)(=O)N(C)C)c2)c(C)c1[N+](=O)[O-],0

row,Compound,manual score
1,CCC(C)NC(=O)c1ccccc1NC(=O)Nc1ccccc1 (stereo not drawn),0.5
2,C=C(C)C1CC=C(C)/C(=N/NC(=O)c2ccc(NC(=O)CCC)cc2)C1 (stereo not drawn),0
3,Cc1ccc(N2C(=S)N=C(Nc3ccccc3C)C23CCOC(C)(C)C3)cc1 (stereo not drawn),1 (active)
4,Cc1ccc(NC(=O)c2cc(NC(=O)CCC(=O)O)ccc2N2CCCCC2)cc1,0
5,CC1CCN(CC(O)COC2CCC(C(C)(C)C)CC2)CC1 (stereo not drawn),0
6,O=C(CSc1nc2ccccc2[nH]1)NC1CCCc2ccccc21 (stereo not drawn),0
7,Cc1c(C#N)c2ncn(CC#N)c(=O)c2n1-c1ccccc1,0
8,COc1cccc(CNCCNC(=O)c2ccco2)c1OC,0
9,CCCCOC(=O)c1ccc(NC(=S)NC(=O)c2c(Br)c(C)nn2C)cc1,1 (active)
10,Cc1cc2c(cc1C)C(=O)NC(C)(C)C2,0
11,CCN=c1scc(-c2ccco2)n1/N=C/c1ccc(O)cc1,0
12,CCN(CC)C(=O)COc1ccc2oc(C)c(C(=O)OC)c2c1,0
13,CCOC(=O)c1ccccc1NC(=O)CSc1nnc(COc2ccccc2C)n1C,-1 (active)
14,CSc1cccc(NC(=O)CN(c2ccccc2)S(=O)(=O)N(C)C)c1,0
15,CCN(CC)CCCn1c(=S)[nH]c2cc(Cl)ccc2c1=O,0
16,O=C(CC(=O)c1ccccc1O)c1ccc(F)cc1,1 (active)
17,COc1ccc(CN(C)CC(=O)NC(=O)NCc2ccccc2)cc1OC,0
18,Cc1nc(SC2CCOC2=O)c2c(C)c(C)sc2n1 (stereo not drawn),1 (active)
19,CN(C)CCNC(=O)c1cc2c(s1)-c1ccccc1OC2,0
20,Cn1c(N2CCCC2)nc2c1c(=O)n(Cc1ccc(Cl)cc1)c(=O)n2C,0
21,COc1ccc(C(CCNCc2ccccc2F)c2ccc(F)cc2)cc1 (stereo not drawn),0
22,NC(=O)CSc1ncnc2c1cnn2Cc1ccccc1,0
23,C=CCN(CC=C)S(=O)(=O)c1ccc(NC(=S)NC(=O)c2ccco2)cc1,0.5
24,Cc1ccc(C)c(Nc2c([N+](=O)[O-])cc(C(=O)N3CC(=O)Nc4ccccc43)cc2[N+](=O)[O-])c1,0
25,O=C(NC(=S)Nc1nc2ccccc2s1)c1ccco1,1 (active)
26,COC(=O)c1ccc(C)c(NC(=O)CN2C(=O)c3ccccc3S2(=O)=O)c1,0

row,Compound,manual score
1,O=C(NC(=S)N(CCc1ccccc1)CCc1ccccc1)c1ccco1,1 (active)
2,O=C(CSc1nc(CCC2CCCC2)nc2ccccc12)NCc1ccc2c(c1)OCO2,0.5
3,COc1cccc(-n2c(SCC(=O)NCCC3=CCCCC3)nc3n[nH]c(C)c3c2=N)c1,0
4,CC(C)CNC(=S)NC(=O)c1ccc(F)cc1,1 (active)
5,CCOC(=O)C(C(=O)OCC)c1cc(Br)c2noc3c2c1C(=O)c1ccccc1-3,3
6,COc1ccc2nc(NC(=S)N(C)C)sc2c1,1 (active)
7,Cc1ccc(OCCCC(=O)Nc2nccs2)cc1,0
8,S=C(Nc1ccccc1Oc1ccccc1)Nc1cccc(Cl)c1Cl,1 (active)
9,NC(=O)COc1ccc(C2c3c(oc4ccccc4c3=O)C(=O)N2CC2CCCO2)cc1 (stereo not drawn),0
10,CCOc1cccc(C(=O)NC(=S)Nc2ccccc2)c1,0
11,N#CC(c1cccc(Cl)c1)c1ccc2c(C(F)(F)F)cc(C(F)(F)F)nc2n1 (stereo not drawn),0
12,COc1ccc(/C=C2\N=C(SC)NC2=O)cc1,1 (active)
13,Cc1ccc(OCC(=O)NNC(=O)C(C)Sc2ncnc3sc(C)c(C)c23)cc1 (stereo not drawn),1 (active)
14,COc1ccc(Nc2nc(N)nc(CSc3nnc(C)s3)n2)cc1,0
15,CCCSc1nnc(Nc2ccccc2C)s1,0
16,O=C(CSc1nnc(-c2cccnc2)o1)OC1CCCCC1,-0.5
17,O=C(N/N=C/c1c(Cl)cccc1Cl)c1cccc(F)c1,0
18,Cc1cccc(CSc2cccc3cccnc23)c1,1 (active)
19,CCN1C(=O)/C(=C/c2ccc(C)s2)NC1=S,0.5
20,CCOc1ccc(-c2nnc(NC(=O)CCCOc3cccc(C)c3)o2)cc1,0
21,CCOC(=O)c1c(NS(=O)(=O)c2ccc(Br)cc2)sc2c1CCC2,1 (active)
22,N=c1c2c(-c3ccccc3)c(-c3ccccc3)n(Cc3ccccc3)c2ncn1CCCO,0
23,CC(=O)c1c(N2CCCC2)[nH]c(-c2ccccc2)nc1=S,1 (active)
24,CCOC(=O)Cc1csc(NC(=S)NC(=O)c2ccc(C)cc2)n1,1 (active)
25,Cc1ccc(OC(=S)Nc2ccccc2)c(C)c1,0
26,Cc1ccc(NC(=O)Cc2c(Cl)cccc2Cl)cc1S(=O)(=O)N(C)C,0

row,Compound,manual score
1,Cc1ccc(-c2c(C)sc(NC(=O)C3C4CCC(O4)C3C(=O)O)c2C(=O)OC(C)C)cc1 (stereo not drawn),0
2,CN(C)S(=O)(=O)c1cccc(NC(=O)Cc2ccc(Cl)cc2)c1,0
3,Cc1c(C(=O)N2CCc3ccccc32)oc2c1C(=O)CC(C)(C)C2,0
4,O=C(NNC(=O)c1cccnc1SCc1cccc([N+](=O)[O-])c1)c1cccnc1,0
5,O=C(COc1ccccc1Cl)NC(=S)N1CCc2ccccc21,1 (active)
6,CC(C)Oc1cccc(C(=O)NC(=S)N2CCN(c3ccc(C(F)(F)F)cc3[N+](=O)[O-])CC2)c1,1 (active)
7,CCOc1ccccc1OCCCCCc1c(C)n[nH]c1C,0
8,CN1CCN(Cc2cccc(Oc3ccc(Cl)cc3)c2)CC1,0
9,O=C(N/N=C(\c1ccccc1)c1cccnc1)C(O)(c1ccccc1)c1ccccc1,-1 (active)
10,Cn1c(=O)c2c(nc(-n3ccnc3)n2Cc2ccccc2)n(C)c1=O,0
11,CCCOc1cccc(C(=O)NC(=S)Nc2cccc(C(F)(F)F)c2)c1,1 (active)
12,Cc1sccc1C1C(C#N)=C(N)SC(N)=C1C#N,-1 (active)
13,Cc1ccc(N(C(=O)CCC(=O)Nc2cc(C)on2)C(C(=O)NC2CCCC2)c2cccs2)cc1 (stereo not drawn),0
14,CCCCCCCCCn1c2c(c(=N)c3c1CCC3)CCC2,0
15,Fc1cccc2sc(Nc3nnc(-c4ccco4)o3)nc12,1 (active)
16,COc1cc(/C=C2/C(=O)N=C(N)N2C)cc(OC)c1OC,0
17,O=C(COc1ccccc1)NC(=S)Nc1ccc2c3c(cccc13)CC2,1 (active)
18,Cc1ccc2oc(=O)c3cnn(CC(=O)N4CCc5ccccc5C4)c3c2c1,-1 (active)
19,CC1(C)CC(=S)Nc2ccccc2S1,1 (active)
20,Cc1c(N2C(=O)CS/C2=N\N=C\c2ccccc2O)c(=O)n(-c2ccccc2)n1C,0
21,CC(C)(C)C1CCC2(CC1)Nc1cccc3cccc(c13)N2,0
22,O=C(NC(=S)Nc1ccc(N2CCOCC2)c(Cl)c1)c1cncc(Br)c1,1 (active)
23,O=c1c(-c2ccccc2)nc(-c2ccccc2)cn1O,1 (active)
24,CCCCCCn1c(=O)[nH]c2nc3cc(N)ccc3nc2c1=O,3
25,CC(C)CC(=O)Nc1cccc2c1C(=O)N(c1ccccc1)C2=O,-1 (active)
